# Measurements reported in PubChem BioAssay (Tox21).
# Several values for one entry are separate records, joined by “and”; a condition that tells them apart may be missing. Identical values can stand only once. Results filed as inconclusive are left out. A call without a number means that no potency is given here. Some compounds were tested as several samples or in several runs, with calls that do not always agree. Activity calls are given as the source filed them. Unless noted, calls follow the shape of the dose curve; as a rule, active = well fitted curve in the direction sought with a large enough effect in the repeat runs; inconclusive = weak or mixed curves; inactive = no such curve, though single readings can be large; an effect the other way counts as inactive or inconclusive.
# Key:
# [1] = qHTS assay to identify small molecule agonists of the estrogen receptor alpha (ER-alpha) signaling pathway in the presence of an antagonist - cell viability counter screen (AID 1259386);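 also: cells exposed to compounds for 22 h at 37 °C before the viability read; nearly all actives have a fitted effect of over 30% in size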; also: potency is read from the fitted curve at half-maximal effect
# Method in brief: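 Steps: 5-day stripped-FBS culture; seed and incubate 24hr; add ICI-182,780 (10.0nM final); pin 15-point compound titration; incubate 22hr at 37C; add CellTiter-Fluor at 21hr; read fluorescence.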
# [2] = target: Progesterone receptor (Homo sapiens) (UniProt P06401); experiment: qHTS assay to identify small molecule agonists of the progesterone receptor (PR) signaling pathway (AID 1346784; calls by dose curve; also: nearly all actives have a fitted effect of over 30% in size)
# Sequence of Progesterone receptor (Homo sapiens) (P06401 whole entry, looked up): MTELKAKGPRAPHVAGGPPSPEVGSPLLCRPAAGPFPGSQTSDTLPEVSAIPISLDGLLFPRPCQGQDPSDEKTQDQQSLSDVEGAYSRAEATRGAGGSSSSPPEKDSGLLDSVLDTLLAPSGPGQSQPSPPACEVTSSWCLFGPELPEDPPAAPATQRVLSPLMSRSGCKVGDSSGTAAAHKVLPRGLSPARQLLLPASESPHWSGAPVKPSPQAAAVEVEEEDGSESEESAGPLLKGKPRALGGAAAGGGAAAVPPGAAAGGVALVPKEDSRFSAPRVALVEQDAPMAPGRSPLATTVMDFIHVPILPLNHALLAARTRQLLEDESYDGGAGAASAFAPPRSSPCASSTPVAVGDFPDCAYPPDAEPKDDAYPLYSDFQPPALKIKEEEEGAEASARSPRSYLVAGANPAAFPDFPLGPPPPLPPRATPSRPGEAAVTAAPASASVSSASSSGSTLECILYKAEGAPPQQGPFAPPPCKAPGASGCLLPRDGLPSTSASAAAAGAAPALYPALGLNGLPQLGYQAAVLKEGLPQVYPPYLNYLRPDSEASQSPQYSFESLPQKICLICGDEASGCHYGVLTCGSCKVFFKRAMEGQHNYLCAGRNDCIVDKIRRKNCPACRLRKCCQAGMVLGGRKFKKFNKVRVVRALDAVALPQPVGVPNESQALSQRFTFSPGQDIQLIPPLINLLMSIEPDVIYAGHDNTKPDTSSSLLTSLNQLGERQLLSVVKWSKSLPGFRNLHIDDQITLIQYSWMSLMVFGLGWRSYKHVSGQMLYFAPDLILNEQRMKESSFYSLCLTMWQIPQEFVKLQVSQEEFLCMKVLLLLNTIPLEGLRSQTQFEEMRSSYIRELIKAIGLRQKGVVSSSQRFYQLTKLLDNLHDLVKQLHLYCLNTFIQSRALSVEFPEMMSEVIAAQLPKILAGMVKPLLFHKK
# Method in brief: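 Beta-lactamase reporter read-out: after 16 hr compound treatment at 37C and a further 2 hr at room temperature with LiveBLAzer B/G FRET substrate, fluorescence was measured in PR-UAS-bla HEK 293T cells grown in 2% charcoal-stripped serum.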
# [3] = target: Progesterone receptor (Homo sapiens) (UniProt P06401); experiment: qHTS assay to identify small molecule antagonists of the progesterone receptor (PR) signaling pathway (AID 1346795; active = well fitted inhibition curve with a large enough effect in the signal ratio in the repeat runs, not every such curve was filed as active; the % refers to the signal ratio; also: potency is read from the fitted curve at half-maximal effect)
# Method in brief: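 Read-out is fluorescence from the LiveBLAzer B/G FRET substrate, cleaved by a UAS-controlled beta-lactamase in PR-UAS-bla HEK293T cells after 16 hr exposure to compound plus 1 nM promegestone (final), followed by 2 hr at room temperature.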
# [4] = qHTS assay to identify small molecule antagonists of the progesterone receptor (PR) signaling pathway - cell viability counter screen (AID 1346798);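 also: HEK293T PR-UAS-bla cells stimulated with the agonist R5020; series mostly up to about 92 µM; nearly all actives have a fitted effect of over 50% in size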
# Method in brief: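 HEK293T PR-UAS-bla, 2% charcoal-stripped FBS; 4 hr pre-plate; cpd + R5020, 16 h 37C; LiveBLAzer read first; then CellTiter-Glo 30 min RT, luminescence.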
# [5] = qHTS assay to identify small molecule agonists of the progesterone receptor (PR) signaling pathway - cell viability counter screen (AID 1346799; calls by dose curve; also: nearly all actives have a fitted effect of over 45% in size; also: potency is read from the fitted curve at half-maximal effect)
# Method in brief: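 Luminescence from CellTiter-Glo, added after the beta-lactamase FRET read in the same wells, gave cytotoxicity in PR-UAS-bla HEK293T cells treated with compounds for 16 hr at 37C.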
# [6] = qHTS assay to identify small molecule antagonists of the TGF-beta/Smad signaling pathway - cell viability counter screen (AID 1346824); also: nearly all actives have a fitted effect of over 50% in size
# Method in brief: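 SBE-bla HEK 293T cells, incubated overnight, then compound plus 0.25 ng/mL TGF-beta1 (stock added) for 5 hr at 37 C. Viability was read in the same wells by CellTiter-Glo luminescence after 30 min at room temperature.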
# [7] = qHTS assay to identify small molecule agonists of the TGF-beta/Smad signaling pathway - cell viability counter screen (AID 1346829); also: top concentration of the series differs between compounds; nearly all actives have a fitted effect of over 45% in size
# Method in brief: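 Same-well cytotoxicity: CellTiter-Glo added after the 2 hr room-temperature beta-lactamase substrate step, luminescence measured 30 min later; cells had 5 hr of compound at 37 C.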
# [8] = qHTS assay to identify small molecule agonists of the TGF-beta/Smad signaling pathway (AID 1346859; active = well fitted activation curve with a large enough effect in the signal ratio in the repeat runs, not every such curve was filed as active; the % refers to the signal ratio; also: series mostly up to about 77 µM)
# Method in brief: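 SBE-bla HEK 293T, 4,000 cells/well, plated o/n; cpd in DMSO, 5 hr, 37 C/5% CO2; B/G FRET substrate 2 hr RT; ex 405, em 460/530 nm.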
# [9] = target: Thyrotropin-releasing hormone receptor (Homo sapiens) (UniProt P34981); experiment: qHTS assay to identify small molecule antagonists of the thyrotropin-releasing hormone receptor (TRHR) signaling pathway (AID 1346877; active = well fitted inhibition curve with a large enough effect in the repeat runs, not every such curve was filed as active; also: series mostly up to about 51 µM)
# Sequence of Thyrotropin-releasing hormone receptor (Homo sapiens) (P34981 whole entry, looked up): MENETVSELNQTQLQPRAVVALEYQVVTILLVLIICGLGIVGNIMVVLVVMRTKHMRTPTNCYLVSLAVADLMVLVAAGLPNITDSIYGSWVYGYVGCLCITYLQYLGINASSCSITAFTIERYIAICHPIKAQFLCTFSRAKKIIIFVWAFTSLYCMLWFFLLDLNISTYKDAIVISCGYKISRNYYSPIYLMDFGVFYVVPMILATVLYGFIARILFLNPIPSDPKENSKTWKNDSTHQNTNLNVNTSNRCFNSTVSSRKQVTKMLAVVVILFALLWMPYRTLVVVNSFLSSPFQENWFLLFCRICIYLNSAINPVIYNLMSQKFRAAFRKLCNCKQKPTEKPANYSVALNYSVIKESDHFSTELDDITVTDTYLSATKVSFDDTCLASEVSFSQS
# Method in brief: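 Human TRHR in HEK293 cells; inhibition of the intracellular calcium rise triggered by 1 nM TRH was followed by fluorescence over 3 min. Compounds were run at 15 concentrations, three replicates each.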
# [10] = target: Thyrotropin receptor (Homo sapiens) (UniProt P16473); experiment: qHTS assay to identify small molecule antagonists of the thyroid stimulating hormone receptor (TSHR) signaling pathway (AID 1259385; calls by dose curve; also: nearly all actives have a fitted effect of over 20% in size)
# Sequence of Thyrotropin receptor (Homo sapiens) (P16473 whole entry, looked up): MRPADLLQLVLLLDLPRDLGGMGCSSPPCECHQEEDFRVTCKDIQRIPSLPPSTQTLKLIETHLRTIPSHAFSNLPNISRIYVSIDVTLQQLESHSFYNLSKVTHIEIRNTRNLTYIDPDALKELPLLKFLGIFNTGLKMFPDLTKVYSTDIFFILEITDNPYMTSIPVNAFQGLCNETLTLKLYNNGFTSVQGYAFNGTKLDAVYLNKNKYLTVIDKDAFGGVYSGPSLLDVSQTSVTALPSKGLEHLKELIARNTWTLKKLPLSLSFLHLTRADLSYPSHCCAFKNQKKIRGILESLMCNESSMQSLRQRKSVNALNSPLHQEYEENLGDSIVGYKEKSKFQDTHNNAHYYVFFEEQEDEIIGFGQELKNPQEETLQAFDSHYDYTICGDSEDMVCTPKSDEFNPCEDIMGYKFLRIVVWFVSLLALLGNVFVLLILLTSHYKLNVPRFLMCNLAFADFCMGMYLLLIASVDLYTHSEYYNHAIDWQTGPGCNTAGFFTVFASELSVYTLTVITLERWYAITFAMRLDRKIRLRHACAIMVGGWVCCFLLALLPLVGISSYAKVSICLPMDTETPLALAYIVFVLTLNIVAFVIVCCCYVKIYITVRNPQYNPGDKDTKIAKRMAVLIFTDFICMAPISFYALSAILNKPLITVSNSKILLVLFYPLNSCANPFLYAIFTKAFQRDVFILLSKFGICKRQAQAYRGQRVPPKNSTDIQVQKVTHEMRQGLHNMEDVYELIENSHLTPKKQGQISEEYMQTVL
# Method in brief: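 TSHR-HEK293 cells (800/well) plated 18 h, then compounds with Ro20-1724 and TSH at 1.5 ng/mL final, 30 min at room temperature. cAMP quantified by HTRF (cAMP-d2/anti-cAMP-cryptate, 1 h); 15 concentrations in triplicate.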
Compound,Potency [1],Potency [2],Potency [3],Potency [4],Potency [5],Potency [6],Potency [7],outcome [8],outcome [9],outcome [10]
C=C(C#N)C(=O)OCC,inactive,inactive,inactive,inactive,inactive,inactive,inactive,inactive,inactive,
O=C(c1ccc(O)cc1)c1ccc(O)cc1O,inactive,,19.5 µM (active),,,inactive,inactive,inactive,inactive,inactive
COC(=O)c1ccc(C(=O)OC)cc1,inactive,,,,17.5 µM (active) and inactive,inactive,inactive,inactive,inactive,inactive
O=[N+]([O-])c1cccc(Cl)c1,inactive,inactive,inactive,inactive,inactive,inactive,inactive,inactive,inactive,
CC1(C)CC(N=C=O)CC(C)(CN=C=O)C1 (centres undefined),inactive,,inactive,inactive,inactive,,inactive,inactive,inactive,inactive
CC1CC(OC(=O)c2ccccc2O)CC(C)(C)C1 (centres undefined),inactive,,,inactive,inactive,inactive,inactive,inactive,inactive,inactive
C/C=C(C)/C=C/C=C(C)C,inactive,inactive,inactive,inactive,inactive,,inactive,inactive,,
C=C(C)C(=O)OCCCCCCCCCCCC,inactive,,inactive,inactive,inactive,inactive,inactive,inactive,inactive,inactive
CN(C)c1cccc(O)c1,inactive,inactive,inactive,inactive,inactive,inactive,inactive,inactive,inactive,
CCc1ccc(O)cc1,inactive,inactive,inactive,inactive,inactive,,inactive,inactive,,
Oc1ccc2ccccc2c1N=Nc1ccccc1,21.7 µM (active) and 19.3 µM (active),inactive,24.3 µM (active),inactive,inactive,inactive,inactive,inactive,inactive,
CCCCC(CC)COC(C)=O (centres undefined),inactive,inactive,inactive,inactive,inactive,inactive,inactive,inactive,inactive,
CNC[C@H](O)[C@@H](O)[C@H](O)[C@H](O)CO,inactive,inactive,inactive,inactive,inactive,inactive,inactive,inactive,inactive,
Cc1ccc(C(=O)O)o1,inactive,inactive,inactive,inactive,inactive,inactive,inactive,inactive,,
c1ccc2ccccc2c1,inactive,inactive,inactive,inactive,inactive,inactive,inactive,inactive,inactive,
C=C(C)C(=O)OCC(CC)(COC(=O)C(=C)C)COC(=O)C(=C)C,inactive,,inactive,inactive,inactive,inactive,inactive,,inactive,inactive
OCC#CCO,inactive,,inactive,inactive,inactive,,inactive,inactive,inactive,inactive
C[C@@H]1O[C@@H](OC[C@H]2O[C@@H](Oc3c(-c4ccc(O)c(O)c4)oc4cc(O)cc(O)c4c3=O)[C@H](O)[C@@H](O)[C@@H]2O)[C@H](O)[C@H](O)[C@H]1O,54.9 µM (active),inactive,inactive,inactive,inactive,inactive,inactive,inactive,inactive,
CCCCNC(N)=O,inactive,inactive,inactive,inactive,inactive,inactive,inactive,inactive,inactive,
CC#C[C@]1(O)CC[C@H]2[C@@H]3CCC4=CC(=O)CCC4=C3[C@@H](c3ccc(N(C)C)cc3)C[C@@]21C,inactive,,,inactive,inactive,inactive,inactive,,inactive,inactive
Cn1c([N+](=O)[O-])cnc1COC(N)=O,inactive,inactive,inactive,inactive,inactive,inactive,inactive,inactive,,
O=C1CCCCC1,inactive,inactive,inactive,inactive,inactive,inactive,inactive,inactive,inactive,
CCCCCCC(C)(C)S,inactive,inactive,inactive,inactive,inactive,inactive,inactive,inactive,inactive,
O=C(O)c1ccc([N+](=O)[O-])cc1,inactive,inactive,inactive,inactive,inactive,inactive,inactive,inactive,inactive,
Clc1cc(Cl)c(Cl)cc1Cl,inactive,inactive,inactive,inactive,inactive,inactive,inactive,inactive,,
Cc1ccc(N)c(S(=O)(=O)O)c1,inactive,,inactive,inactive,inactive,,inactive,inactive,inactive,inactive
Cc1cc(=O)[nH]c(C(C)C)n1,inactive,inactive,inactive,inactive,inactive,,inactive,inactive,inactive,
